# Pol eta inh-1: inhibitors of human DNA polymerase eta | Q9Y253 | recombinant Pol eta, fluorescent DNA replication assay | Potency, µM (highest dose often 114 µM), inactives show at the highest dose activity change, negative = inhibition, hits mostly inhibitors | 390,000 tested, 1.2% active; note: % is set by controls: 0 for no effect and ±100 for the full control effect
#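 Pol eta (10 nM) was preincubated with compounds for 15 min at room temperature, after which fluorescent replication substrate (50 nM final) was added to start the reaction. Fluorescence was read kinetically at 0 and 10 min.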
# Pol kappa inh-1: DNA polymerase kappa (human) inhibition; Q9UBT6; purified Pol kappa, fluorescent DNA synthesis assay, 10 min; Potency, µM (highest dose often 107 µM), for inactives: top-dose activity, negative = inhibition, most hits filed as inhibitors; 400,000 tested, 0.53% active; note: % is set by controls: 0 for no effect and ±100 for the full control effect
#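 Activity was followed as the change in fluorescence between reads at 0 and 10 min after starting the reaction with 50 nM substrate. Beforehand, 10 nM polymerase had been preincubated with compound for 15 min at room temperature.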
# WRN inhibitor: WRN helicase (human) inhibition | 360,000 tested, 0.46% active | WRN helicase unwinding, fluorescent forked duplex, kinetic | Potency, µM (top dose mostly 114 µM), without a hit: at the highest dose activity change, negative = inhibition, hits mostly inhibitors | Q14191; note: % is set by controls: 0 for no effect and ±100 for the full control effect; nearly all actives have a fitted effect of over 55% in size
#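 WRN at 20 nM final preincubated with compound 15 min at room temperature; reaction started with 100 nM fluorophore/quencher forked duplex oligonucleotide and 2 mM ATP final. Unwinding followed kinetically by red fluorescence (ex 525, em 598 nm).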
# POLI inh: inhibitors of human DNA polymerase iota; Pol iota fluorescent replication assay, 10 min; AID 588590; 390,000 tested, 1% active; Q9UNA4; Potency, µM (series often up to 115 µM), for the others: at the top dose activity, negative = inhibition, hits mostly inhibitors
#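 Pol iota at 10 nM preincubated 15 min with compounds at room temperature; reaction started with fluorescent substrate, 50 nM final. Fluorescence read kinetically at 0 and 10 min; buffer-only wells as negative control.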
# POLB inh: inhibitors of human DNA polymerase beta. Pol beta primer extension/strand displacement, fluorescence kinetic. Potency, µM (top dose mostly 114 µM), inactives show top-dose activity change, negative = inhibition, hits mostly inhibitors. P06746. 340,000 tested, 1.3% active; note: % is set by controls: 0 for no effect and ±100 for the full control effect
#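 Pol beta (10 nM) and compounds were preincubated 15 min at room temperature, then 50 nM substrate (final) started primer extension/strand displacement. Reads were taken at 0 and 10 min; concentration-response data were fitted to a four-parameter Hill equation.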
# FEN1 inh-1: blocks human flap endonuclease 1; P39748; Recombinant FEN1 flap cleavage, fluorescence, 15 min; Potency, µM (highest dose often 114 µM), without a hit: at the top dose activity change, negative = inhibition, hits mostly inhibitors; 390,000 tested, 0.35% active; note: % is set by controls: 0 for no effect and ±100 for the full control effect; nearly all actives have a fitted effect of over 65% in size
#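 Recombinant FEN1 (10 nM) was preincubated with pin-transferred compounds for 15 min at room temperature, then flap DNA substrate (50 nM final) was added. Plates were read at 0 and 15 min, and normalized concentration–response data were fitted to a four-parameter Hill equation.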
# TbPGK inh: blocks T. brucei phosphoglycerate kinase; shares compounds with Pol kappa inh-1; TbPGK coupled GAPDH assay, Kinase-Glo luminescence; Potency, µM (top dose mostly 57.5 µM), for inactives: at the highest dose activity change, negative = inhibition, usual class: inhibitors; 500 tested, 79% active; AID 686980; note: % is set by controls: 0 for no effect and ±100 for the full control effect; nearly all actives have a fitted effect of over 65% in size
# Target sequence (P07378 whole entry, looked up): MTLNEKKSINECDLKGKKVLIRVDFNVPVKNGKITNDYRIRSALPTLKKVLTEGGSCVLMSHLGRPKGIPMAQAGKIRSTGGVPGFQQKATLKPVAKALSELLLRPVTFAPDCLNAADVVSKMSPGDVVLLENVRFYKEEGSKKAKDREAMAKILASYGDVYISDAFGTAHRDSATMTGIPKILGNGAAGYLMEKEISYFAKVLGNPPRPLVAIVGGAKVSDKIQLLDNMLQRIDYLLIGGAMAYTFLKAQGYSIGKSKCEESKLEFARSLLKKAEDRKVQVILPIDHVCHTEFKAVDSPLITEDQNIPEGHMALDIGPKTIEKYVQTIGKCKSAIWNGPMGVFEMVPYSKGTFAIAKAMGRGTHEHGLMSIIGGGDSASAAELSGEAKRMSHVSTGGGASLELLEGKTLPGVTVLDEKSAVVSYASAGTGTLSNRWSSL
# Pol iota confirm: Inhibitors of human DNA polymerase iota, confirmation; shares compounds with Pol kappa inh-1; Pol iota primer extension, TAMRA/BHQ fluorescence; Potency, µM, hits mostly inhibitors; 1,500 tested, 77% active; AID 720496
# Pol kappa inh-2: confirmation of human DNA polymerase kappa inhibitors; 920 tested, 76% active; Potency, µM, most hits filed as inhibitors; shares compounds with Pol eta inh-1; purified Pol-kappa, fluorescent strand-displacement substrate
# Pol eta inh-2: Pol eta (human) inhibition, cherry-pick confirmation. shares compounds with Pol eta inh-1. Pol eta primer extension, TAMRA/BHQ fluorescence, 10 min. Potency, µM, hits mostly inhibitors. 2,600 tested, 64% active. AID 720502
# FEN1 inh-2: confirmation of human FEN1 inhibitors | 880 tested, 79% active | shares compounds with FEN1 inh-1 | Potency, µM, usual class: inhibitors | FEN1 flap cleavage, TAMRA/BHQ2 fluorogenic DNA substrate; note: nearly all actives have a fitted effect of over 60% in size
# Numbers without * were called inactive; u = inconclusive; x = no result shown; ! = not active in a repeat; [ ] = dose if it differs, or a comment. Compounds with a hit are over-represented: about 2.4% of the library has one in this group of screens. Calls come from the whole dose curve; as a rule, active = well fitted curve in the direction sought with a large enough effect; inconclusive = small, poorly fitted or top-dose-only effect, or another doubt; inactive = no such curve, though single readings can be large; an effect the other way counts as inactive or inconclusive. Potency is the fitted concentration of half-maximal effect.
SMILES,Pol eta inh-1,Pol kappa inh-1,WRN inhibitor,POLI inh,POLB inh,FEN1 inh-1,Pol iota confirm,Pol eta inh-2,FEN1 inh-2,others
CN1CCc2nc(N)c(C#N)c(-c3ccccc3)c2C1,-15%,0%,-1%,u,-3%,-5%,x,x,x,
CCCN1CCO[C@@H]2c3cc(O)ccc3OC[C@@H]21,x,-7%[19.4 µM],x,x,x,x,x,x,x,
CC[n+]1c(-c2ccccc2)c2cc(N)ccc2c2ccc(N)cc21,4.5µM*,20µM*,3µM*,40µM*,x,13µM*,15*,u,17*,Pol kappa inh-2=9.5*
c1cc[n+]2c(c1)-c1cccc[n+]1CC2,x,-3%[60.1 µM],x,x,x,x,x,x,x,
CSc1nc(N)c(N=Nc2ccc([As](=O)(O)O)cc2)c(=O)[nH]1,50µM*,-24%,-17%[11.6 µM],8.9µM*,35µM*,8%,42*,76*,76*,
O=C1NC(=O)N(Cc2ccccc2Cl)C(=O)/C1=C/N1CCOCC1,-6%,0%,-8%,10%,-19%,-19%,x,x,x,
O=C(Cc1cc(=O)oc2cc(O)ccc12)NN=Cc1ccc(N(CCCl)CCCl)cc1,16µM*,u,u,u,x,32µM*,u,u,38*,
COC(=O)C1=C(c2ccc3ccccc3c2)C[C@@H]2CC[C@H]1N2C,2%,-8%,6%,11%,x,11%,x,x,x,
Cc1ccc(-c2nc3c(=O)n(C)c(=O)nc-3n(C)n2)cc1,x,-22%,x,-123%,x,-17%,1.7*,0.85*,x,
CN1CCc2nc3sc(C#N)c(N)c3c(-c3cccs3)c2C1,-2%,-11%,-3%,20%,-21%,u,x,x,u,
O=C(CSc1nnc(NC(=O)C2CCCCC2)s1)NCc1ccco1,-20%,-4%,-27%,41%,6%,-2%,x,x,x,
O=C1NC(=S)NC(=O)C1=Cc1cccn1-c1ccc(O)cc1,3.5µM*,18µM*,45µM*,2.2µM*,25µM*,35µM*,7.5*,6*,76*,TbPGK inh=16µM*
Cc1cc(/C=C2\C(=O)NC(=O)N(c3ccc(Cl)cc3)C2=O)c(C)n1-c1cccc(C(=O)O)c1,20µM*,-96%,u,18µM*,u,u,60*,6.7*,x,Pol kappa inh-2=17*
CC[C@@]1(O)C(=O)OCc2c1cc1n(c2=O)Cc2cc3ccccc3nc2-1,1%[57.1 µM],8%[60.1 µM],x,35%,-8%[57.1 µM],-1%,x,x,x,
CN(C)[C@@H]1C(=O)C(C(N)=O)=C(O)[C@@]2(O)C(=O)C3=C(O)c4c(O)cccc4[C@@](C)(O)C3[C@H](O)C12 (some centres undefined),32µM*!,8.9µM*!,40µM*!,13µM*,x,16µM*!,u,x,x,
CC1Cc2ccccc2N1C(=O)COC(=O)c1ccc(Cl)nc1 (centres undefined),-23%,-4%,3%,168%,8%,2%,x,x,x,
O=C1NC(=O)N(c2cccc(Cl)c2)C(=O)/C1=C\c1ccc(Sc2nc3ccccc3[nH]2)o1,18µM*,22µM*,89µM*,u,32µM*,45µM*,75*,27*,u,
COc1ccc(/C=C2/C(=O)N(Cc3ccco3)C(=O)N(C(C)C)C2=O)cc1,4.5µM*,20µM*,-33%[11.6 µM],7.9µM*,20µM*,u,21*,11*,27*,TbPGK inh=u
CC[C@H](C)[C@H](NC(=O)[C@H](CCCN=C(N)N)NC(=O)[C@H](CCCN=C(N)N)NC(=O)[C@H](CC(C)C)NC(=O)[C@H](Cc1ccccc1)NC(=O)CNC(=O)CNC(=O)[C@@H](N)Cc1ccc(O)cc1)C(=O)O,x,5%[19.4 µM],x,x,x,x,x,x,x,
CC(C)(O)C1C2OC(=O)C1[C@]1(O)CC3O[C@@]34C(=O)OC2[C@@]14C (some centres undefined),x,-6%[60.1 µM],x,x,x,x,x,x,x,
Cc1ccc(N2C(=O)NC(=O)/C(=C\c3cc(C)n(-c4sc5c(c4C#N)CCCC5)c3C)C2=O)cc1,20µM*,-37%,50µM*,u,u,u,67*,19*,76*,
CCN1C(=O)NC(=O)/C(=C\c2cn(CC(=O)O)c3ccccc23)C1=O,x,x,x,x,30%,x,x,x,x,
CC[n+]1c(/C=C/C=C/c2ccc(N(C)C)cc2)sc2ccccc21,u,-32%,56µM*,76%,-1%,50µM*,x,x,38*,TbPGK inh=u
